ELG1 DNA repair = qHTS screen for small molecules that inhibit ELG1-dependent DNA repair in human embryonic kidney (HEK293T) cells expressing luciferase-tagged ELG1 | HEK293T ELG1-luciferase reporter, luminescence, 16 h; DNA damage induced by 5-fluorouridine | 330,000 tested, 2.3% active | Potency, µM (titrated, usually from 46.1 µM), hits mostly inhibitors; also: nearly all actives have a fitted effect of over 55% in size
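Step one: seed 2,000 cells per well. Step two: pin-transfer compound or DMSO alongside 5-fluorouridine. Step three: incubate 16 hr, 37 °C, 5% CO2. Step four: add ONE-Glo, wait 30 min, read luminescence.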
Giardia killer = Small Molecules that selectively kill Giardia lamblia: qHTS. Giardia lamblia trophozoite viability. 340,000 tested, 0.15% active. activity change, % at 7.66 µM, hits read low; in the data active = activity change below about -80%; inconclusive = between about -30% and that limit;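 also: parasites exposed to compound for two days anaerobically before the ATP read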
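Trophozoites 100 cells/well + cpd; 48 hrs, 37 deg C, anaerobic. ATPLite 1-Step added, 15-30 min RT, luminescence read (ATP-based viability).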
TDP1 inh = qHTS Assay for Inhibitors of Tyrosyl-DNA Phosphodiesterase (TDP1); 350,000 tested, 0.28% active; Potency, µM (series often up to 130 µM), usual class: inhibitors; AID 485290, 2010; Tyrosyl-DNA phosphodiesterase 1 (Homo sapiens), Q9NUW8; recombinant TDP1, AlphaScreen DNA substrate cleavage; also: nearly all actives have a fitted effect of over 40% in size
Target sequence (Q9NUW8 whole entry, looked up): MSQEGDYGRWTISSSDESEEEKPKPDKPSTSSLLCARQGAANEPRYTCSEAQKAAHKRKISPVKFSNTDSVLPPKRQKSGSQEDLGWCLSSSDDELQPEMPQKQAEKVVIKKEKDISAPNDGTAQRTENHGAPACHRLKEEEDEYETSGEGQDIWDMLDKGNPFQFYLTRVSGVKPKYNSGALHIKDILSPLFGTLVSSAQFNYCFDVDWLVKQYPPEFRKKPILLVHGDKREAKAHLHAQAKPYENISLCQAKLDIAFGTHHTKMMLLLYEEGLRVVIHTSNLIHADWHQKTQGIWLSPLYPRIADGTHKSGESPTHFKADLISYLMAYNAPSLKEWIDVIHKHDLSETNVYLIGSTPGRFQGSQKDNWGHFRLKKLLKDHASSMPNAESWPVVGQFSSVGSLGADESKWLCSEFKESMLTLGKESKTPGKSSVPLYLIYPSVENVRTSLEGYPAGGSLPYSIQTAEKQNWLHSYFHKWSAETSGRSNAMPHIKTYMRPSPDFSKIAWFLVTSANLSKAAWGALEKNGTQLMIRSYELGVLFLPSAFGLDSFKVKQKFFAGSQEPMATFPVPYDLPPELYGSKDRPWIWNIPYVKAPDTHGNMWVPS
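Compounds were preincubated with Tdp1 (1 nM final) for 15 min at room temperature before substrate (15 nM final) started a 5 min reaction; beads (10 ug/ml final) were then added for 10 min before AlphaScreen detection.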
IL-1B inflam inh = qHTS for Inhibitors of Inflammasome Signaling: IL-1-beta AlphaLISA Primary Screen; AID 743279, 2014; activity change, % at 57.5 µM; THP-1 LPS/ATP IL-1B secretion, AlphaLISA, 16 h; active compounds read low; 360,000 tested, 4.7% active; in the data active = activity change below about -50%; inconclusive = mostly about -30% to -49%
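THP-1 cells pretreated 1 hr with compounds (up to 57.5 uM final), then stimulated with LPS (250 ng/mL final) plus ATP (1.25 mM final); secreted IL-1B measured by AlphaLISA after 16 hr, decreased signal indicating inhibition.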
DT40 TDP1 no CPT = qHTS for Inhibitors of human tyrosyl-DNA phosphodiesterase 1 (TDP1): qHTS in cells in absence of CPT; DT40 Tdp1-/- hTDP1 cells, no CPT, ATP luminescence, 48 h; Potency, µM (highest dose often 46.2 µM), usual class: inhibitors; 420,000 tested, 15% active; AID 686978, 2013; also: nearly all actives have a fitted effect of over 55% in size
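No-CPT arm: Tdp1-/-;hTDP1 DT40 cells (400/well) plus compounds, incubated ≥48 hr at 37 °C. Readout CellTiter-Glo luminescence.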
TDP1 cell CPT = qHTS for Inhibitors of human tyrosyl-DNA phosphodiesterase 1 (TDP1): qHTS in cells in presence of CPT; AID 686979, 2013; Potency, µM (series often up to 46.2 µM), hits mostly inhibitors; chicken DT40 Tdp1-/-;hTDP1 cells + 20 nM CPT, ATP luminescence, 48 h; 420,000 tested, 12% active; also: nearly all actives have a fitted effect of over 55% in size
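Cell growth measured by CellTiter-Glo luminescence after a minimum 48 h, 37 C compound exposure with 20 nM CPT in Tdp1-knockout DT40 cells stably expressing hTDP1, seeded 400/well; qHTS titration format.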
Numbers stand for hits; - = inactive; ? = inconclusive; . = no result given; [ ] = remark or other dose. Sampled rows, rich in hits. Any-hit rate of the full collection: about 19%. Unless noted, calls follow the shape of the dose curve; as a rule, active = well fitted curve in the direction sought with a large enough effect; inconclusive = small, poorly fitted or top-dose-only effect, or another doubt; inactive = no such curve, though single readings can be large; an effect the other way counts as inactive or inconclusive.

SMILES | ELG1 DNA repair | Giardia killer | TDP1 inh | IL-1B inflam inh | DT40 TDP1 no CPT | TDP1 cell CPT
CC12C=CC(=O)C=C1CCC1C2CCC2(C)C(C(=O)CO)CCC12 (stereo not given) | . | - | . | - | ? | ?
CC1=NN(C(=O)c2ccc(Cn3cc(Br)c([N+](=O)[O-])n3)o2)C(O)(C(F)(F)F)C1 (stereo not given) | - | - | - | - | 2.6µM | 3.3µM
O=C(CN1CCCCCC1)Nc1ccc(Oc2ccccc2)cc1 | - | - | - | ? | ? | -
O=C(Nc1ccccc1)Nc1nc(-c2ccc(Cl)cc2)cs1 | - | - | - | - | ? | ?
Cc1cc2c(cc1C)-n1c(-c3ccccc3)c3c(=O)n(C)c(=O)n(C)c3c1C(c1ccco1)N2 (stereo not given) | . | . | - | . | - | -
O=C(c1ccc2c(c1)CCN2S(=O)(=O)c1ccccc1)N1CCN(c2cccc(Cl)c2)CC1 | . | . | - | . | ? | ?
CC1(c2ccc(F)cc2)OC(=O)c2c1ccc1ccccc21 (stereo not given) | . | . | . | - | 18µM | ?
CCn1cc(C(=O)NCCC(C)C)c(=O)c2cc(S(=O)(=O)N3CCCCC3)ccc21 | - | - | - | - | ? | 23.1µM
COc1ccc(CNC(=O)c2[nH]c(C)c(C(C)=O)c2C)cc1 | - | - | -[0.0935 µM] | - | ? | 9.2µM
CC1=NN(C(=O)c2ccc(Cn3nc(C)c(Br)c3C)cc2)C(O)(C(F)(F)F)C1 (stereo not given) | - | - | - | - | 0.58µM | 0.82µM
COc1ccc(/C=C2\SC(=S)N(N3CCOCC3)C2=O)c(OC)c1 | - | - | . | - | 16µM | -
Fc1ccc(Nc2cncc(-c3ccsc3)c2)cc1Cl | . | . | . | - | 18µM | 16µM
CCC(C)Cn1cnc2c(Sc3c([N+](=O)[O-])ncn3C)nc(N)nc21 (stereo not given) | . | - | . | -55.9 | 23.1µM | 16.4µM
COc1ccc(N2C(=O)[C@@H]3C[C@H]2CN3Cc2cccn2-c2nccs2)cc1Cl | . | . | . | . | ? | -
O=C(CCc1ccccc1)N1CCN(Cc2ccc(F)cc2Cl)CC1 | - | - | - | ? | - | -
NCCCC[C@H](N)C(=O)O | . | . | . | . | - | -
CC(C)CC(=O)Nc1ncc([N+](=O)[O-])s1 | ? | -93.0 | . | - | ? | -
COc1cc2c(c(OC)c1OC)-c1ccc(NC(=O)c3ccccc3)c(=O)cc1[C@@H](NC(C)=O)CC2 | ? | - | . | - | - | -
CCCCN(C(=O)c1ccc([N+](=O)[O-])s1)c1c(N)n(CC(C)C)c(=O)[nH]c1=O | - | - | - | - | - | -
CCN1CCN(c2ncnc3sc(C(=O)Nc4ccccc4F)c(C)c23)CC1 | - | - | - | - | - | -
O=C(NCCN1CCCCC1)c1ccc(Cn2c(SCc3ccc(F)cc3)nc3cccnc32)cc1 | . | . | - | . | ? | ?
Cc1cc(/C=C2\SC(=S)N(C)C2=O)c(C)n1-c1cccc(O)c1 | ? | - | . | - | ? | 23µM
Cc1ccc(Sc2nnc(Cc3ccccc3)c3ccccc23)cc1 | ? | - | - | -89 | 23µM | 26µM
COc1ccc(-c2nc3ccc(C(=O)NCc4ccccc4)cc3nc2-c2ccc(OC)cc2)cc1 | . | . | - | . | 15µM | ?
O=C(Nc1nnc(-c2ccccn2)o1)c1cccc(Br)c1 | - | - | - | - | ? | 21µM
SMILES | ELG1 DNA repair | Giardia killer | TDP1 inh | IL-1B inflam inh | DT40 TDP1 no CPT | TDP1 cell CPT
COC(=O)C1=CN(c2ccc(OC)cc2)C(N)=C(C#N)C1c1cccc2ccccc12 (stereo not given) | . | . | . | - | 5.17µM | 5.8µM
Cc1cccc(Nc2nc(-c3ccc(F)c(C)c3)cs2)n1 | ? | - | . | - | ? | ?
CCOC(=O)c1ccc(S(=O)(=O)NNC(=O)c2cccc(N(C)C)c2)cc1 | - | - | - | -141 | - | -
CCN1C=C(Cc2ccccc2C)C2=C(C1)C(c1ccccc1C)C(C#N)=C(N)O2 (stereo not given) | ? | - | - | ? | 21µM | 16µM
CCOc1ccc(CCN2C(=O)C(=O)N([C@@H](Cc3ccc(O)cc3)CN3CCC[C@@H]3CN3C(=O)C(=O)NC[C@@H]3Cc3ccccc3)C[C@@H]2Cc2ccccc2)cc1 | . | - | . | ? | ? | ?
Cc1ccc(OCC(=O)N/N=C/c2ccc([N+](=O)[O-])o2)cc1 | - | -101 | - | - | 13µM | 16µM
C=CCn1c(SCc2ccc(C(=O)Nc3nccs3)cc2)nnc1-c1ccc(C)c(Cl)c1 | ? | - | - | -52 | 23µM | ?
COc1ccc(-c2cc(C(=O)OCC(=O)N3CCOCC3)c3ccccc3n2)cc1 | 21µM | - | - | -54 | ? | -
COc1cccc(-c2cc3nc4c(c(NCC(C)(C)CN(C)C)n3n2)CCCC4)c1 | - | ? | - | . | ? | ?
O=C(CC1C(=O)NCCN1Cc1c(F)cccc1Cl)NCCCOc1cccnc1 (stereo not given) | - | - | - | - | - | -
CSCC[C@H](NC(=O)COc1ccc(Cl)cc1)C(=O)N1CCC2(CC1)NCCc1[nH]cnc12 | - | - | - | - | - | -
CN(C)/C=C/C(=O)c1ccccc1OCc1cnc(Cl)s1 | - | ? | - | - | - | -
Cc1cc2ccccc2n1-c1ccc(C(=O)N2CCCCC2)s1 | . | . | - | . | ? | ?
CCC(C)NC(=O)c1sc2nc(C)c(C(=O)Nc3ccc(C)cc3C)c(-c3ccc(NC(C)=O)cc3)c2c1N (stereo not given) | . | . | -[12.3 µM] | . | ? | 20.6µM
Fc1cccc(-c2cc3nc4c(c(N5CCOCC5)n3n2)CCCC4)c1 | ? | - | - | - | ? | 18µM
COc1ccc(/C=N/NC(=O)c2ccn[nH]2)cc1COc1ccc(Cl)cc1Cl | ? | - | - | -78.8 | ? | ?
COc1ccc(N2CCN(C(=O)CC34CC5CC(CC(C5)C3)C4)CC2)c([N+](=O)[O-])c1 | ? | - | - | - | 16.4µM | 20.6µM
Cc1ccc(C(=O)Nc2ccccc2[N+](=O)[O-])cc1S(=O)(=O)N1CCOCC1 | - | - | - | -64 | ? | -

Screening data as filed in PubChem BioAssay.
